# Source: PubChem
# In the library only some 4% were active in any assay of this set; here they are far more common.
# ADAM10 inh = ADAM10 inhibition, QFRET primary screen; 370,000 tested, 0.62% active; O14672; recombinant ADAM10, EDANS/DABCYL FRET peptide cleavage, 3 h; inhibition, % at 7 µM;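 active means inhibition above a per-campaign cutoff equal to the mean of compounds falling between control-based bounds plus 3 SD, cut at about 20% in these data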;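 further: 0% = DMSO wells while the 100% control is not disclosed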
# ADAM17 inh = inhibits human ADAM17; 370,000 tested, 0.83% active; P78536; recombinant ADAM17, EDANS/DABCYL FRET peptide cleavage; inhibition, % at 6.95 µM;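 active means inhibition above the mean of compounds lying between control limits plus 3 SD, set per campaign, cut at about 8.5% in these data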;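 further: 0% = DMSO-only wells as the low control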
# Target sequence (P78536 215-824 limits assumed): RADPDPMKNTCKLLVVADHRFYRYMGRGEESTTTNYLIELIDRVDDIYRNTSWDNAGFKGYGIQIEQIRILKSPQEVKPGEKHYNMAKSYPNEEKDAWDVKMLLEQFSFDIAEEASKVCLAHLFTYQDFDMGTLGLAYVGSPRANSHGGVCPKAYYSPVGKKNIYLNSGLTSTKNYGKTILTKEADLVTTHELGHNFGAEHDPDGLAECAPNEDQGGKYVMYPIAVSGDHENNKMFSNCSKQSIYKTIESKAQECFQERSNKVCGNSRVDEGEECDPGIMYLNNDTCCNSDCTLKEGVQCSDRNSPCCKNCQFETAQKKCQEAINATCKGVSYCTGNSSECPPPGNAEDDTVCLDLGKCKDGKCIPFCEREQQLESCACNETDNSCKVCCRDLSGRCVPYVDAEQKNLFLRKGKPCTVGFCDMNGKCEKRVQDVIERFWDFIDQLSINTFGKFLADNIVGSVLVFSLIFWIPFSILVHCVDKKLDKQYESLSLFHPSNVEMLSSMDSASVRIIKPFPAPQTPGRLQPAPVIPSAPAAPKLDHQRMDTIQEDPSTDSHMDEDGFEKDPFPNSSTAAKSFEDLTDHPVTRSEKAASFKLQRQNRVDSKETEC
# FAS-TE inh = blocks the thioesterase domain of human fatty acid synthase; recombinant FAS-TE, OMFH fluorogenic substrate, fluorescence endpoint; inhibition, % at 15 µM; 360,000 tested, 0.67% active;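 active means compounds whose normalised, plate-corrected inhibition of enzyme fluorescence in the single-dose primary screen is 50% or more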;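 further: 0% = DMSO with enzyme and 100% = substrate without enzyme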
# aDG glyco up = increases alpha dystroglycan glycosylation | activation, % at 10 µM | AID 624168 | Pro5-aDG cells, alpha-DG glycosylation AlphaScreen (IIH6); 0% Pro5, 100% B10-LARGE cell signal | 360,000 tested, 0.22% active;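 active means activation of at least 8% versus controls, or a plate z-score of at least 8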;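 further: Pro5 are CHO cells carrying HIG-tagged alpha-DG that lacks glycosylation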
# NR3A LBD binder = modulators (binders) of human NR3A ligand-binding domain. 340,000 tested, 2.5% active. NR3A LBD differential scanning fluorimetry, Tm shift; 0% = protein alone, 100% = glycine-bound protein. Tm shift relative to glycine control, % at 25 µM. AID 1259313;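 active means melting temperature shift of at least 10% of the positive control shift, at one fixed dose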
# ADAM10 ctr = inhibits human ADAM10 in ADAM17 exosite counter-screen. AID 743256. inhibition, % at 6.95 µM. recombinant ADAM10, EDANS/DABCYL FRET peptide cleavage, 3 h. shares compounds with ADAM17 inh. 2,900 tested, 47% active;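 active means mean inhibition over the triplicate runs exceeds the activity threshold set in the earlier primary screen, cut at about 20% in these data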;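 further: 0% = DMSO wells and 100% = marimastat wells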
# ADAM17 confirm = human ADAM17 inhibition, confirmation. shares compounds with ADAM17 inh. recombinant ADAM17, EDANS/DABCYL QFRET peptide cleavage. inhibition, % at 6.95 µM. 2,900 tested, 65% active. AID 743257;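 active means mean inhibition across replicates above the hit cutoff set in the primary screen, cut at about 8.5% in these data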;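 further: 0% = DMSO wells and 100% = marimastat wells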
# * = called active by the depositor; x = no result given.
SMILES,ADAM10 inh,ADAM17 inh,FAS-TE inh,aDG glyco up,NR3A LBD binder,ADAM10 ctr,ADAM17 confirm
Cc1cc(C)cc(-n2c(SCC(=O)NCc3ccco3)nc3ccccc3c2=O)c1,-1,10*,2,0,-1,9,8.7*
C/C=C/C(=O)OCC(=O)Nc1nc2ccc(C)cc2s1,16,9.3*,-4,0,-2,-11,-2
CCOc1ccc(CCNC(=O)COC(=O)c2ccccc2O)cc1OCC,2,2,-8,0,1,x,x
CC(C)(C)c1ccc(OCc2nc(-c3ccccn3)no2)c(Br)c1,16,8.7*,16,0,-23,15,18*
O=c1[nH]c(=O)c2cc([N+](=O)[O-])cc([N+](=O)[O-])c2[nH]1,12,4,2,0,1,x,x
COc1ccccc1CN(C)C[C@@H]1OCc2cnnn2CCCC(=O)N([C@H](C)CO)C[C@H]1C,0,8.7*,-6,0,x,-2,-1
Cc1nc(N2CCCCC2)c2c(C)c(C(=O)Nc3ccc4c(c3)OCCO4)sc2n1,11,9.6*,22,2,2,16,11*
CCCc1cc(=O)[nH]c(SCC(=O)N(CCC#N)c2ccc3c(c2)OCCO3)n1,-13,-5,-5,0,1,x,x
COc1ccc(NC(=O)c2ccco2)cn1,-6,-3,-5,0,-1,x,x
CC(C)(C)OC(=O)N[C@@H](Cc1ccccc1)c1nnc(S(=O)(=O)Cc2ccccc2)o1,8,1,x,x,x,x,x
COC(=O)N/N=C/c1ccc(-c2ccc(Cl)cc2Cl)o1,3,0,11,0,-6,x,x
S=C(NCc1ccccc1)NCc1cccc(CNC(=S)NCc2ccccc2)c1,13,9.3*,21,0,20*,22*,14*
COc1ccccc1OCCNC(=O)CN1C(=O)NC2(CCCC2)C1=O,-1,9.3*,-4,0,0,8,8
COc1ccccc1-c1cc(C(=O)Nc2sc3c(c2C#N)CCC(C)C3)c2ccccc2n1 (stereo not given),-8,9.9*,42,0,4,-34,2
Cc1ccc(NC(=O)CCNS(=O)(=O)c2cccc3nonc23)cc1Cl,1,-1,8,0,-6,x,x
Cn1cc(C(=O)N/N=C/c2cccs2)c2ccccc21,-3,8.9*,-3,0,-7,-5,0
O=C(/C=C/c1ccccc1Cl)Nc1ccc(Cl)cn1,-4,-1,-2,0,-8,x,x
Cc1c(NC(=O)CCSCCc2ccccn2)cccc1[N+](=O)[O-],-7,-1,-5,0,-3,x,x
CC(=O)NC(c1cccs1)c1cc([N+](=O)[O-])c2cccnc2c1O (stereo not given),15,11*,11,2,-7,36*,19*
C[C@@H]1CN([C@H](C)CO)C(=O)c2cc(NC(=O)Cc3cn(C)c4ccccc34)ccc2O[C@H]1CN(C)C(=O)Nc1ccc2c(c1)OCO2,18,14*,0,0,-5,5,5
Oc1c(C(Nc2ccccn2)c2cccnc2)cc(Cl)c2cccnc12 (stereo not given),14,11*,-1,1,-5,26*,16*
Cc1ccc(NC(=O)CCn2nc(C)cc2C)c(C)c1,3,-7,-4,0,-1,x,x
CN(C(=O)c1cccc(NC(=O)Cc2ccc(NC(=O)C3CCN(C(=O)C4CCCCC4)CC3)cc2)c1)C1CCCC1,-3,0,-3,0,-3,x,x
CCCN1C/C(=C/c2ccc3c(c2)OCO3)C(=O)/C(=C/c2ccc3c(c2)OCO3)C1,-7,10*,-2,0,-2,4,28*
c1ccc(-c2nnc(-c3ccccc3)nn2)cc1,1,0,-2,0,-4,x,x
SMILES,ADAM10 inh,ADAM17 inh,FAS-TE inh,aDG glyco up,NR3A LBD binder,ADAM10 ctr,ADAM17 confirm
C/C(=N\NC(=O)CSCc1ccc([N+](=O)[O-])cc1)c1cccc(Br)c1,3,6,30,0,-10,x,x
CCNC(=O)C/C(C)=N/NC(=O)C1CCCCC1,7,8.9*,-7,0,0,-3,0
CCCCOC(=O)c1ccc(NC(=O)COC(=O)CN2C(=O)NC3(CCCC3)C2=O)cc1,5,9.2*,5,0,0,21*,13*
O=c1[nH]c(O)c(N=Nc2ccc(Cl)c(S(=O)(=O)Nc3ccccc3Cl)c2)c(=O)[nH]1,7,0,-3,0,-2,x,x
Cc1cc(Oc2ccccc2)nc(SCC(=O)Nc2ccc(Cl)c(Cl)c2)n1,19,14*,35,1,3,17,12*
O=C(NOCc1ccccc1)c1coc(-c2ccccc2)n1,-7,-4,-3,0,-1,x,x
Cc1cc(C(=O)CN2CCC(C)CC2)c(C)n1-c1ccc(F)cc1,1,-2,-2,0,0,x,x
C=CCC[C@@H](Cc1ccc(F)cc1)C(=O)OC[C@@H]1CCCN1C(=O)[C@@H](CC=C)CC(=O)N[C@@H](CO)Cc1ccccc1,20,9.1*,48,0,-8,11,9.3*
C[C@H](NC(=O)c1nc[nH]c1C(=O)N[C@@H](Cc1ccccc1)C(=O)OCc1ccccc1)C(=O)OCc1ccccc1,16,11*,17,0,-10,33*,19*
COc1ccccc1C1CC(c2ccc(Br)cc2)=NN1C(=O)c1cccnc1 (stereo not given),17,9.7*,26,0,-4,9,8
CCOCC(=O)OCC(=O)NC12CC3CC(CC(C3)C1)C2,-2,-6,-2,0,-2,x,x
CC1=C(C(N)=O)C(c2ccco2)C(C(N)=O)=C(C)N1,-5,-5,-11,0,2,x,x
CCOC(=O)C1=C(c2ccccc2)NC(=O)NC1c1cc(Br)c(O)c(OC)c1 (stereo not given),-1,10*,-3,0,2,13,3
COc1cccc(S(=O)(=O)Nc2ccc(C(=O)Nc3ccncc3)cc2)c1,-13,3,-3,0,-15,x,x
